Assay results from PubChem BioAssay (NCI).
The panel holds about 83,000 compounds, 20% with a hit somewhere; the sample as a whole holds those more often.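 Interpretation: 100, growth as untreated; towards 0, rising growth inhibition; 0, no net growth; 0 to -100, cell death. Compounds scoring below 10 were considered active.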 Activity calls are given as the source filed them.

Tests used:
Assay in all cases: NCI-60 one-dose screen, 48 h (100 = growth as untreated, 0 = no growth, -100 = all killed)
NCI-H23 lung = conditions: 10 µM unless noted
NCI-H322M lung = conditions: 10 µM unless noted
NCI-H460 lung = conditions: 10 µM unless noted
HOP-92 NSCLC = conditions: 10 µM unless noted
NCI-H522 lung = conditions: 10 µM
A549/ATCC NSCLC = conditions: 10 µM unless noted
786-0 renal = conditions: 10 µM unless noted
DU-145 prostate = conditions: 10 µM unless noted
K-562 leukemia = conditions: 10 µM unless noted
MALME-3M melanoma = conditions: 10 µM unless noted
MDA-MB-231 breast = conditions: 10 µM unless noted
RXF 393 renal = conditions: 10 µM unless noted
SF-268 CNS = conditions: 10 µM unless noted
SF-295 CNS = conditions: 10 µM unless noted
SF-539 CNS = conditions: 10 µM unless noted
UACC-257 melanoma = conditions: 10 µM unless noted
M14 melanoma = conditions: 10 µM unless noted
HOP-62 NSCLC = conditions: 10 µM unless noted
COLO 205 colon = conditions: 10 µM unless noted

Measured: growth

COc1ccc(NS(=O)(=O)c2ccc(-c3cnc(C4CC4)o3)cc2)cc1
inactive: NCI-H23 lung 71.9% | NCI-H322M lung 91.8% | NCI-H460 lung 33.2% | HOP-92 NSCLC 63% | NCI-H522 lung 51% | A549/ATCC NSCLC 54.7% | 786-0 renal 81.3% | DU-145 prostate 81.2% | K-562 leukemia 22.8% | MALME-3M melanoma 58.3% | MDA-MB-231 breast 69.7% | RXF 393 renal 83.9% | SF-268 CNS 73.2% | SF-295 CNS 50% | SF-539 CNS 65.2% | UACC-257 melanoma 72.5% | M14 melanoma 40.9%

Cc1nc2ccc(Cl)cc2n1C
inactive: NCI-H23 lung 107% | NCI-H322M lung 108% | NCI-H460 lung 109% | HOP-92 NSCLC 105% | NCI-H522 lung 90.2% | A549/ATCC NSCLC 103% | 786-0 renal 101% | DU-145 prostate 115% | K-562 leukemia 92.4% | MALME-3M melanoma 106% | MDA-MB-231 breast 118% | RXF 393 renal 101% | SF-268 CNS 103% | SF-295 CNS 104% | SF-539 CNS 106% | UACC-257 melanoma 100% | M14 melanoma 106%

Nc1ccccc1-c1n[nH]c(=O)[nH]c1=O
inactive: NCI-H23 lung 96.6% | NCI-H322M lung 114% | HOP-62 NSCLC 112% | NCI-H460 lung 107% | A549/ATCC NSCLC 105% | 786-0 renal 109% | COLO 205 colon 137% | DU-145 prostate 121% | K-562 leukemia 107% | MALME-3M melanoma 106% | MDA-MB-231 breast 113% | SF-268 CNS 114% | SF-295 CNS 79% | SF-539 CNS 101% | M14 melanoma 99%

CN1CCc2c(c3ccccc3c3ccccc23)C1
inactive: NCI-H23 lung 74.2% | NCI-H322M lung 51.4% | HOP-62 NSCLC 45.8% | NCI-H460 lung 27.7% | NCI-H522 lung 48.7% | 786-0 renal 49.8% | COLO 205 colon 22.2% | DU-145 prostate 45.7% | K-562 leukemia 27.1% | MALME-3M melanoma 53.4% | MDA-MB-231 breast 59.6% | SF-268 CNS 39.1% | SF-295 CNS 45.1% | SF-539 CNS 50.8% | UACC-257 melanoma 37.6% | M14 melanoma 56.2%

O=c1oc2ccccc2cc1-c1csc(N=Nc2c(O)[nH]c3ccc(Br)cc23)n1
inactive: NCI-H23 lung 98.6% | NCI-H322M lung 102% | NCI-H460 lung 100% | HOP-92 NSCLC 123% | NCI-H522 lung 99.5% | A549/ATCC NSCLC 93.8% | 786-0 renal 103% | DU-145 prostate 109% | K-562 leukemia 111% | MALME-3M melanoma 99% | MDA-MB-231 breast 95.6% | RXF 393 renal 115% | SF-268 CNS 101% | SF-295 CNS 101% | SF-539 CNS 99.5% | UACC-257 melanoma 97.3% | M14 melanoma 105%

COc1cc(-c2nc(Nc3nc4ccccc4[nH]3)nc(N)c2C#N)cc(OC)c1OC
active: RXF 393 renal -1.43%
inactive: NCI-H23 lung 87.9% | NCI-H322M lung 83.2% | HOP-62 NSCLC 65.1% | HOP-92 NSCLC 50.5% | NCI-H522 lung 20.1% | A549/ATCC NSCLC 69.6% | 786-0 renal 67.1% | COLO 205 colon 32.3% | DU-145 prostate 61.8% | MALME-3M melanoma 65% | MDA-MB-231 breast 53% | SF-268 CNS 71.2% | SF-295 CNS 18.1% | SF-539 CNS 58.9% | UACC-257 melanoma 69.5% | M14 melanoma 53%

CN1CCN(c2nc(-c3ccncc3)nc3sc4c(c23)CCCCCC4)CC1
inactive: NCI-H23 lung 73% | NCI-H322M lung 86.6% | HOP-62 NSCLC 71% | NCI-H460 lung 84.3% | A549/ATCC NSCLC 69% | COLO 205 colon 52.8% | DU-145 prostate 91% | K-562 leukemia 35.5% | MALME-3M melanoma 76.8% | MDA-MB-231 breast 49.2% | SF-268 CNS 61.2% | SF-295 CNS 57.2% | SF-539 CNS 54.4% | M14 melanoma 105%

CCOC(=O)C1=C(C)N2C(=NC3=C(CCCC/C3=C\c3cc(OC)c(OC)c(OC)c3)C2c2cc(OC)c(OC)c(OC)c2)S1 (stereo unspecified)
inactive: NCI-H23 lung 61.9% | NCI-H322M lung 96.5% | HOP-62 NSCLC 50% | NCI-H460 lung 60% | A549/ATCC NSCLC 60.3% | COLO 205 colon 81.2% | DU-145 prostate 86% | K-562 leukemia 31.2% | MALME-3M melanoma 51.8% | MDA-MB-231 breast 71.9% | SF-268 CNS 80.6% | SF-295 CNS 56.5% | SF-539 CNS 79.9% | M14 melanoma 79%

CNc1ccc(Br)cc1-c1n[nH]c(=O)[nH]c1=O
inactive: NCI-H23 lung 90.8% | NCI-H322M lung 115% | HOP-62 NSCLC 105% | NCI-H460 lung 101% | A549/ATCC NSCLC 112% | 786-0 renal 95% | COLO 205 colon 131% | DU-145 prostate 122% | K-562 leukemia 103% | MALME-3M melanoma 110% | MDA-MB-231 breast 94.2% | SF-268 CNS 111% | SF-295 CNS 79.6% | SF-539 CNS 103% | M14 melanoma 100%

O=S(=O)(Nc1ccc(Cl)c(Cl)c1)c1ccc(-c2cnc(C3CC3)o2)cc1
active: NCI-H460 lung 4.29% | NCI-H522 lung 6.78% | RXF 393 renal -19.4% | SF-539 CNS -13.5%
inactive: NCI-H23 lung 39.6% | NCI-H322M lung 40.7% | HOP-92 NSCLC 48% | A549/ATCC NSCLC 25.5% | 786-0 renal 46.3% | DU-145 prostate 15.3% | K-562 leukemia 16.2% | MALME-3M melanoma 53.3% | MDA-MB-231 breast 28.4% | SF-268 CNS 47.7% | SF-295 CNS 14.9% | UACC-257 melanoma 63.1% | M14 melanoma 14.1%

COc1ccc(Nc2[nH]n(C3=Nc4ccccc4Sc4ccccc43)c(=O)c2C#N)cc1
inactive: NCI-H23 lung 28.3% | NCI-H322M lung 89.1% | HOP-62 NSCLC 75.9% | NCI-H522 lung 29.6% | A549/ATCC NSCLC 55.2% | 786-0 renal 64.7% | COLO 205 colon 15.1% | DU-145 prostate 67% | K-562 leukemia 51.9% | MDA-MB-231 breast 51.2% | RXF 393 renal 59.3% | SF-268 CNS 67.2% | SF-539 CNS 45.6% | UACC-257 melanoma 36.3% | M14 melanoma 55.9%

Clc1ccc(C2=Nc3cccc4cccc(c34)N2)cc1Cl
active: RXF 393 renal -5.75%
inactive: NCI-H23 lung 76.9% | NCI-H322M lung 103% | NCI-H460 lung 100% | HOP-92 NSCLC 92.9% | NCI-H522 lung 62% | A549/ATCC NSCLC 99.6% | 786-0 renal 111% | COLO 205 colon 100% | DU-145 prostate 110% | MALME-3M melanoma 102% | MDA-MB-231 breast 97.4% | SF-295 CNS 112% | SF-539 CNS 108% | UACC-257 melanoma 93.6% | M14 melanoma 103%

CN1CCN(C(=O)OCCOCCOC(=O)N2CCN(C)CC2)CC1
inactive: NCI-H23 lung 97.6% | NCI-H322M lung 105% | HOP-62 NSCLC 106% | NCI-H460 lung 107% | A549/ATCC NSCLC 104% | 786-0 renal 94.5% | COLO 205 colon 102% | DU-145 prostate 111% | K-562 leukemia 106% | MALME-3M melanoma 133% | MDA-MB-231 breast 94.9% | RXF 393 renal 87.8% | SF-268 CNS 102% | SF-295 CNS 85.9% | SF-539 CNS 97.9% | UACC-257 melanoma 94.2% | M14 melanoma 103%

O=C1NC(=O)C2(CCCC2C(=O)O)N1 (stereo unspecified)
inactive: NCI-H23 lung 98.3% | NCI-H322M lung 117% | HOP-62 NSCLC 111% | NCI-H460 lung 106% | A549/ATCC NSCLC 105% | 786-0 renal 94.9% | COLO 205 colon 109% | DU-145 prostate 120% | K-562 leukemia 98% | MALME-3M melanoma 140% | MDA-MB-231 breast 105% | RXF 393 renal 117% | SF-268 CNS 109% | SF-295 CNS 99.8% | SF-539 CNS 101% | UACC-257 melanoma 86.7% | M14 melanoma 106%

CCN(CC)CCCNc1ccc(C)c2sc3ccccc3c(=O)c12
inactive: NCI-H23 lung 53.8% | NCI-H322M lung 57.2% | HOP-62 NSCLC 40.9% | HOP-92 NSCLC 25.3% | NCI-H522 lung 54.4% | A549/ATCC NSCLC 19.1% | 786-0 renal 32.5% | DU-145 prostate 43.2% | SF-268 CNS 48.1% | SF-295 CNS 32.5% | SF-539 CNS 51.5%
active: COLO 205 colon -70.2% | K-562 leukemia -7.56% | MALME-3M melanoma -61.7% | MDA-MB-231 breast -12.1% | RXF 393 renal 1.02% | UACC-257 melanoma -61.3% | M14 melanoma -64.8%

Clc1ccc2c(c1)C[C@H]1C[C@@H](c3cccs3)N2O1
inactive: NCI-H23 lung 106% | NCI-H322M lung 99.7% | NCI-H460 lung 104% | HOP-92 NSCLC 69.8% | NCI-H522 lung 102% | 786-0 renal 108% | COLO 205 colon 112% | DU-145 prostate 106% | K-562 leukemia 106% | MALME-3M melanoma 95.9% | MDA-MB-231 breast 113% | RXF 393 renal 131% | SF-268 CNS 102% | SF-295 CNS 94.4% | SF-539 CNS 92.3% | UACC-257 melanoma 105% | M14 melanoma 118%

COc1ccc(/C=C(\C#N)c2cc3ccccc3n2C)cc1
inactive: NCI-H23 lung 39.4% | NCI-H322M lung 48.3% | HOP-92 NSCLC 76.5% | A549/ATCC NSCLC 27.2% | 786-0 renal 32.9% | MALME-3M melanoma 60.8% | MDA-MB-231 breast 31% | SF-268 CNS 47.5% | UACC-257 melanoma 72.6%
active: NCI-H460 lung 6.08% | COLO 205 colon -17.8% | DU-145 prostate 2.99% | K-562 leukemia 7.26% | RXF 393 renal -6.28% | SF-295 CNS 9.9% | SF-539 CNS -15.9% | M14 melanoma 6.61%

Oc1cccc(Nc2nc(-c3ccccn3)cs2)c1
inactive: NCI-H23 lung 107% | NCI-H322M lung 94.6% | HOP-62 NSCLC 98% | HOP-92 NSCLC 89% | 786-0 renal 102% | COLO 205 colon 103% | DU-145 prostate 122% | K-562 leukemia 93.8% | MALME-3M melanoma 109% | MDA-MB-231 breast 98% | RXF 393 renal 113% | SF-268 CNS 110% | SF-295 CNS 99.4% | SF-539 CNS 98.3% | UACC-257 melanoma 110% | M14 melanoma 111%

O=c1nc(NO)[nH]c(=O)n1Cc1ccc(F)cc1
inactive: NCI-H23 lung 106% | NCI-H322M lung 98.8% | HOP-62 NSCLC 107% | NCI-H460 lung 102% | A549/ATCC NSCLC 104% | 786-0 renal 101% | COLO 205 colon 118% | DU-145 prostate 114% | K-562 leukemia 98.1% | MALME-3M melanoma 103% | MDA-MB-231 breast 122% | SF-268 CNS 104% | SF-539 CNS 102% | M14 melanoma 107%
